Results filed as inconclusive are left out. Activity calls are given as the source filed them.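 How the source made its calls, unless noted: active means percent response above a set limit, the screen-wide mean plus 3 SD (cut at about 130% in these data); inactive means the rest.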
Columns and labels:
[1] = rapamycin-like changes in RPL19A-GFP expression – cell-based, S. cerevisiae, multiplex flow cytometry, primary screen (AID 1862; in the data active means percent of DMSO control GFP below about 86%;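 further: lower values mimic rapamycin by blocking the RPL19A rise seen in DMSO cells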); conditions: S. cerevisiae RPL19A-GFP strain, flow cytometry fluorescence, 3 h; at 10 µM; stronger effect = lower value
[2] = TOR pathway GLN3 branch reporter MEP2-GFP changes – S. cerevisiae, multiplex flow cytometry, primary screen (AID 1867;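 active means GFP response, as percent of the DMSO control, above the screen-wide mean plus 3 SD, about 139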;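 further: median GFP channel fluorescence of barcode-gated MEP2-GFP cells measured by flow cytometry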); conditions: S. cerevisiae MEP2-GFP strain, 3 h, at 10 µM, stronger effect = higher value, 100% means same as DMSO wells
[3] = TOR pathway RTG branch CIT2 reporter changes – S. cerevisiae, GFP fusion, multiplex flow cytometry, primary screen (AID 1870);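 further: barcoded CIT2-GFP strain pooled with four other GFP strains with rapamycin as positive control; median GFP fluorescence per well over plate mean of DMSO wells so 100% = DMSO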; conditions: S. cerevisiae CIT2-GFP expression, 3 h, at 10 µM, stronger effect = higher value
[4] = TOR pathway LAP4-GFP level changes – S. cerevisiae, multiplex flow cytometry, primary screen (AID 1873;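 active means GFP signal, as percent of the solvent control, above the screen mean plus 3 SD, about 149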); conditions: S. cerevisiae LAP4-GFP expression, 3 h, at 10 µM, stronger effect = higher value
[5] = yeast AGP1-GFP level changes, GLN3 branch – cell-based, multiplex flow cytometry, S. cerevisiae, primary screen (AID 1887;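 active means GFP signal above the screen-wide mean plus 3 SD, that is over about 124.5% of the solvent control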;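 further: AGP1-GFP fusion strain of S. cerevisiae within a five-strain barcoded multiplex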); conditions: 3 h, at 10 µM, stronger effect = higher value
[6] = reduced mouse 2C T cell binding to pMHC/ICAM-1 vesicles – MLPCN validation set, flow cytometry, LFA-1/ICAM-1 modulator project, pilot screen (AID 2523;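 active means response below a set limit, under 55% cells CD8-positive and vesicle-bound, and CD8 cells' 90th-percentile brightness under 279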;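 on vesicle binding response: mean PE anti-B7-1 fluorescence of CD8+ cells relative to row control; 100% = QL9-loaded vesicles with DMSO vehicle in the same plate row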); conditions: 2C mouse CD8+ T cells, at 7 µM, stronger effect = lower value; double positive events: measured here: CD8+/vesicle+ event percentage
[7] = target: Integrin beta-1 (Homo sapiens) + Integrin alpha-4 (Homo sapiens) (UniProt P13612+P05556); test: alpha4beta1 integrin LIBS antibody binding reduction – U937 cells, HUTS-21 mAb, flow cytometry, validation set, VLA-4 allosteric modulator project, pilot screen (AID 2674;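 active means inhibition above 50%, about 3 SD of the validation set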;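 further: antibody binding induced by the VLA-4 ligand LDV present at three times its Kd; 0% = LDV ligand with antibody and no compound and 100% = antibody without LDV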); conditions: HUTS-21 LIBS mAb binding, at 6.7 µM, stronger effect = higher value, binding induced by LDV ligand
[8] = calorie-restriction mimetic ROS inhibitors, yeast – validation compound set, pilot screen (AID 2706;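 active means superoxide response below 65% of plate, a cut near 3 SD across the whole screen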;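 further: yeast exposed to compound for one week at 30 degrees C before staining; 100% = mean of all compound wells on the same plate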); conditions: S. cerevisiae aging, superoxide DHE fluorescence; at 10 µM; stronger effect = lower value
[9] = target: Beta-adrenergic receptor kinase 1 (Homo sapiens) (UniProt P25098); test: GRK2 binders displacing RNA aptamer, biochemical, validation, human GRK2, bead flow cytometry (AID 488806;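 active means aptamer binding inhibition above 30%, about 3 SD of noise from non-fluorescent compounds; inactive means inhibition at or below 30%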); conditions: bead-bound GRK2, FAM-aptamer displacement, at 10 µM, stronger effect = higher value
[10] = target: Beta-2 adrenergic receptor (Homo sapiens) (UniProt P07550); test: agonist-induced loss of surface beta2AR – cell-based, FAP fluorogen, flow cytometry, validation set, pilot screen (AID 504459;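 active means percent response above 42, roughly 3 SD of non-fluorescent test compounds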;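 further: agonist-driven loss of surface beta2AR via internalization measured by FAP dye flow cytometry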); conditions: Am2.2-beta2AR cells, at 10 µM, stronger effect = higher value
[11] = target: AP-2 complex subunit beta (Homo sapiens) (UniProt P63010); test: beta-arrestin/AP2 interaction blockers – biochemical, validation set, GST-AP2 beads, flow cytometry, pilot screen (AID 504541;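 active means inhibition above 54%, about 3 SD of non-fluorescent compounds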;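 further: AP2 carries R879A mutation and is captured from E. coli lysate; bead-bound FITC arrestin peptide fluorescence measuring arrestin peptide binding to AP2; 0% = DMSO wells and 100% = excess unlabeled arrestin peptide control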); conditions: FITC arrestin peptide, at 10 µM, stronger effect = higher value, AP2 beta2 appendage fragment, R879A mutant
[12] = cytosolic pH regulators acting via V-ATPase – S. cerevisiae, pHLuorin, HTS validation (AID 504600; in the data active means response above about 15%;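 further: plate controls were DMSO for no effect and reference compound for full effect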); conditions: V-ATPase proton transport, at 10 µM, stronger effect = higher value
[13] = system: anti-desmoglein-3 scFv antibody binding to human DSG3; test: blockers of pathogenic pemphigus antibody–desmoglein-3 binding – biochemical, validation compound set, bead-based, flow cytometry, pilot screen (AID 588368;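 active means binding below the plate cutoff, the plate median minus 3 SD, with a reading above zero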;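 further: signal is the median channel fluorescence of bead-bound GFP antibody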); conditions: Protein G beads, DSG3-Fc, scFv-GFP binding, at 10 µM, stronger effect = lower value
[14] = Nile Red efflux blockade in pump-expressing yeast – validation compound set, multiplex, phenotypic, pilot screen (AID 588506;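 active means efflux inhibition above 0.42, the validation set average plus 4 SD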;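 further: Nile Red retained in cells so higher fluorescence means more efflux inhibition; 0 = negative control wells and 1 = enniatin B 25 µM full block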); conditions: S. cerevisiae pump-expressing triplex, Nile Red efflux flow cytometry; at 10 µM; stronger effect = higher value; the pumps come from Candida albicans
[15] = target: ATP-binding cassette sub-family B member 6 (Homo sapiens) (UniProt Q9NP58); test: blockers of ABCB6-driven porphyrin uptake – K562-ABCB6 cells, flow cytometry, validation set, pilot screen (AID 588550;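 active means inhibition above the screen-wide mean plus 3 SD, about 51%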;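 further: 0% = DMSO wells and 100% = benzethonium chloride 70 µM positive control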); conditions: K562-ABCB6 porphyrin accumulation, 1 h, at 10 µM, stronger effect = higher value
[16] = AML differentiation inducers, ER-HoxA9 marrow cells – cell-based, GFP/MAC1 double positive, flow cytometry, validation set, primary screen (AID 588685;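 active means differentiation response of at least 50%, scaled between solvent and reference control, from cells with both markers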;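 further: compound exposure lasts four days before antibody staining and flow analysis; 0% = DMSO wells and 100% = 5 µM fulvestrant positive control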); conditions: stronger effect = higher value, normalized: vehicle 0, fulvestrant 100

Beta-adrenergic receptor kinase 1 (Homo sapiens), sequence (P25098 whole entry, looked up): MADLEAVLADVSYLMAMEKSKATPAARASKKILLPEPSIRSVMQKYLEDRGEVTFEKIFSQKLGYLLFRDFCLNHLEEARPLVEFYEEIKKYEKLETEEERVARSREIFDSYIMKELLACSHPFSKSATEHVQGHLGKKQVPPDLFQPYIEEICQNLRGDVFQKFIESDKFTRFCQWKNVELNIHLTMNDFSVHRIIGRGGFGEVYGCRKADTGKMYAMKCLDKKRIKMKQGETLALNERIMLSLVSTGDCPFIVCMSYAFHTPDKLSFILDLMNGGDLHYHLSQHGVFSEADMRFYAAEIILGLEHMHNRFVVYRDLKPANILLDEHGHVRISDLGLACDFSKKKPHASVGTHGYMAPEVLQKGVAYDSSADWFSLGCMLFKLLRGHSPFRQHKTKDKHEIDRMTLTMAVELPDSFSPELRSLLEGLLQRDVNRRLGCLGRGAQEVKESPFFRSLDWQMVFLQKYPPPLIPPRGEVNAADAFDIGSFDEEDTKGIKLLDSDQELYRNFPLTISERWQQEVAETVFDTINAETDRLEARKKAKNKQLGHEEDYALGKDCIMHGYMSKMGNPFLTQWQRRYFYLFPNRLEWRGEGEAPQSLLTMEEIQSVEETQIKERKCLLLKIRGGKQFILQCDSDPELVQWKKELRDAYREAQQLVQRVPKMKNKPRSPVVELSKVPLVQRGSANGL
ATP-binding cassette sub-family B member 6 (Homo sapiens), sequence (Q9NP58 whole entry, looked up): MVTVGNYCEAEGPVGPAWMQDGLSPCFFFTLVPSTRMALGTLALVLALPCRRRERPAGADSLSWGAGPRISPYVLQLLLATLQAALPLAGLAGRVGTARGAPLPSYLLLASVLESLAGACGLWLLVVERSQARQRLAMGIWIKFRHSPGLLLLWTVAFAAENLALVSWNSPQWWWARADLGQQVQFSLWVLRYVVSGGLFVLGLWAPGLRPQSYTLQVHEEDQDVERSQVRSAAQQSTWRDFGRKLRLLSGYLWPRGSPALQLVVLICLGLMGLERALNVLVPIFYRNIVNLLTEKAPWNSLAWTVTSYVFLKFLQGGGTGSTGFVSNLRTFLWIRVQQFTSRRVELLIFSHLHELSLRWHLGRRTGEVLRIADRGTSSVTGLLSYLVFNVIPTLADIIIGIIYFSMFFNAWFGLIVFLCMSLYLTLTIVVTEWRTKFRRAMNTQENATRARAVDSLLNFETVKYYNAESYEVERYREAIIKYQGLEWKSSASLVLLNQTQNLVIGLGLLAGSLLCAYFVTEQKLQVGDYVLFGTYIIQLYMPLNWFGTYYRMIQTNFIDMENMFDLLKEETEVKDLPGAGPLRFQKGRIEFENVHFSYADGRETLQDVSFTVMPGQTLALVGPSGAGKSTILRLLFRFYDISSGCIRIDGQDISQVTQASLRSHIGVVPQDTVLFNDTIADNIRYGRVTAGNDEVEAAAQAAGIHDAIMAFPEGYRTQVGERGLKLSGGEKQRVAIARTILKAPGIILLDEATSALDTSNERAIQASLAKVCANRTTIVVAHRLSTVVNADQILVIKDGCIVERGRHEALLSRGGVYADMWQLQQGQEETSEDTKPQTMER
Beta-2 adrenergic receptor (Homo sapiens), sequence (P07550 whole entry, looked up): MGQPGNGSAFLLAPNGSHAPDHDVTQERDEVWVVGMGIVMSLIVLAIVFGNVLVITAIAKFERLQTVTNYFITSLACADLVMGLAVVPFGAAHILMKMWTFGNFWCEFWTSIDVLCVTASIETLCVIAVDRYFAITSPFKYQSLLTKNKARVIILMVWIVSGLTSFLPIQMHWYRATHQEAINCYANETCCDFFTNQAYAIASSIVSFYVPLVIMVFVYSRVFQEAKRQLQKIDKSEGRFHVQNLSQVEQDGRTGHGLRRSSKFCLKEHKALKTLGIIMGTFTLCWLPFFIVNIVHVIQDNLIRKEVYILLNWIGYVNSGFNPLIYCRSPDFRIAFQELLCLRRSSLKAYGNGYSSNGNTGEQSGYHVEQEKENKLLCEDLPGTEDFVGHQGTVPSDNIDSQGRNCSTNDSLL
Integrin beta-1 (Homo sapiens) + Integrin alpha-4 (Homo sapiens), sequence (P05556 whole entry, looked up): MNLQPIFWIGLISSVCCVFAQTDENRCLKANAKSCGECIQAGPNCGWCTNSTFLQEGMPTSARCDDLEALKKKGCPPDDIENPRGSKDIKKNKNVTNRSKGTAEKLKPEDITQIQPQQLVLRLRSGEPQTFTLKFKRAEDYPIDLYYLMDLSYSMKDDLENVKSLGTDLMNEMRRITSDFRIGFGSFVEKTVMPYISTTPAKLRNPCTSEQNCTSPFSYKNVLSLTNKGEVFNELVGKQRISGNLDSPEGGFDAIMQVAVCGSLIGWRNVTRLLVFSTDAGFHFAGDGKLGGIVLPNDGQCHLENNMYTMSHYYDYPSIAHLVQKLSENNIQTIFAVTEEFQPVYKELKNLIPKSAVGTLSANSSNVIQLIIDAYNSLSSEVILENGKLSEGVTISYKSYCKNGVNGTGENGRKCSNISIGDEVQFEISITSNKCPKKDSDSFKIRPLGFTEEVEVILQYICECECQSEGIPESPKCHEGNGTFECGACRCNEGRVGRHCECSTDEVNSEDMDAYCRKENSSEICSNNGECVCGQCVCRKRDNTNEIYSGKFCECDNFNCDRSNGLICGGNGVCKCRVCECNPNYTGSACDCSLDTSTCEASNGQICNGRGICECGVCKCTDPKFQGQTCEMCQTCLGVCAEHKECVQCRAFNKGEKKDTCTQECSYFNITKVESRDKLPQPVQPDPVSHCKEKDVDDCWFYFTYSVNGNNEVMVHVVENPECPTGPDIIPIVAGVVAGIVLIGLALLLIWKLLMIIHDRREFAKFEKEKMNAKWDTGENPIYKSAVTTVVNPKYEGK
Integrin beta-1 (Homo sapiens) + Integrin alpha-4 (Homo sapiens), sequence (P13612 whole entry, looked up): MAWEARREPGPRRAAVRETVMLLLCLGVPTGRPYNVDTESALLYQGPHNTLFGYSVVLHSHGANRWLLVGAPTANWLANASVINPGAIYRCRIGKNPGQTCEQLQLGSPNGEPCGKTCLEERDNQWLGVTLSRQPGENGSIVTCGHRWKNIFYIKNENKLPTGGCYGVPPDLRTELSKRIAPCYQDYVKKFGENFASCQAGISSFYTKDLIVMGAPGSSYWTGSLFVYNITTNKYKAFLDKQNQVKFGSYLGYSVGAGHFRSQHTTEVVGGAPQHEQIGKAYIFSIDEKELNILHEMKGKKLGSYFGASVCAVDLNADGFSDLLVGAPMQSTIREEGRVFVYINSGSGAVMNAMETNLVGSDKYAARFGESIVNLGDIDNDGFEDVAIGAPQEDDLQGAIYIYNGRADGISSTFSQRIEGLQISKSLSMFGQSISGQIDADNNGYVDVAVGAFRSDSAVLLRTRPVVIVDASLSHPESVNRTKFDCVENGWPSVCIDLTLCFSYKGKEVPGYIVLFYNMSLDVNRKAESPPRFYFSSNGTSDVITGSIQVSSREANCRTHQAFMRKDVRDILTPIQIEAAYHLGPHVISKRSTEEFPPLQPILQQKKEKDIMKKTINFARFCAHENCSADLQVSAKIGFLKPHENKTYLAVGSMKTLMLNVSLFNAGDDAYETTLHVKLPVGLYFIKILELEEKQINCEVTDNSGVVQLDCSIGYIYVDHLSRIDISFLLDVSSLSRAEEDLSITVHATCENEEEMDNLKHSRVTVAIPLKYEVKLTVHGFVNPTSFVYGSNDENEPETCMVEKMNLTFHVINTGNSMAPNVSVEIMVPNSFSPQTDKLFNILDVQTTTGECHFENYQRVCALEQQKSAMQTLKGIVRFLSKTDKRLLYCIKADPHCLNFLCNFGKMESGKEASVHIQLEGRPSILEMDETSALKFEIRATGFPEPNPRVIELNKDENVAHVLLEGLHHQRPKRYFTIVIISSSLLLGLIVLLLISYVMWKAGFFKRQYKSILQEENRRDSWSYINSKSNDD
AP-2 complex subunit beta (Homo sapiens), sequence (P63010 whole entry, looked up, the tested form may be a part, one chain of several): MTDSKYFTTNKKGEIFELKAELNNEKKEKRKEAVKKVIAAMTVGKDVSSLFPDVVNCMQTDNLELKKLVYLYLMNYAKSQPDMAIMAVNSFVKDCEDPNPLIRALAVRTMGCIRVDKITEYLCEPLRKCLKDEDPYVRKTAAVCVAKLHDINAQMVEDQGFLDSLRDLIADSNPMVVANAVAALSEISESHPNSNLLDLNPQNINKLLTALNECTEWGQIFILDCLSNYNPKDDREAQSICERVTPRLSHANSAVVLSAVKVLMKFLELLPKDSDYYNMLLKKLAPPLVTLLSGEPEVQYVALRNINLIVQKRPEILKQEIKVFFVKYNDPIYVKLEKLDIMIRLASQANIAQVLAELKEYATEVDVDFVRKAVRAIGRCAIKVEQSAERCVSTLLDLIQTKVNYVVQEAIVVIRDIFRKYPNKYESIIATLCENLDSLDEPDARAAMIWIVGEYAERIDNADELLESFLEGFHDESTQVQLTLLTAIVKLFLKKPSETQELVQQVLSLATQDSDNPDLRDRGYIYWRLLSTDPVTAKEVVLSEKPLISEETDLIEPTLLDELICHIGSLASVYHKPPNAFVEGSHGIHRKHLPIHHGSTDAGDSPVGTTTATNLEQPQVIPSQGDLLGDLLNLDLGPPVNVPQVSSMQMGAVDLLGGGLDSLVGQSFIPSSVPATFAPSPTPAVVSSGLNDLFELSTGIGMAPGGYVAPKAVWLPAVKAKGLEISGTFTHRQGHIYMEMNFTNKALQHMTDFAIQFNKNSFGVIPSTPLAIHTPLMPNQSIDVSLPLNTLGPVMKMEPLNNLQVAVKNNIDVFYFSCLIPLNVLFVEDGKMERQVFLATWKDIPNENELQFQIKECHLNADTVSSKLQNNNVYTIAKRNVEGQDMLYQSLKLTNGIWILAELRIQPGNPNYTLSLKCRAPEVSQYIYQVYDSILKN

O=C(O)c1ccc(C(=O)C(=O)c2ccccc2)cc1
inactive: percent of DMSO control GFP [1] 104% | GFP response vs DMSO [2] 98.3% | percent response of DMSO control [3] 109% | GFP response vs DMSO [4] 101% | GFP response, % of DMSO [5] 102% | vesicle binding response [6] 304% | inhibition [7] -17.1% | superoxide response (% of plate) [8] 110% | aptamer binding inhibition [9] 3% | response [10] 4.67% | inhibition [11] 1.48% | response [12] 0.41% | binding (% of control) [13] 96.6% | efflux inhibition (fraction of control) [14] -0.01 | inhibition [15] -10% | differentiation response [16] -6.6%
65.4%: double positive events [6]

O=C(OCCNC(=O)c1ccc2ccccc2n1)c1ccc(F)cc1
inactive: percent of DMSO control GFP [1] 103% | GFP response vs DMSO [2] 110% | percent response of DMSO control [3] 97.8% | GFP response vs DMSO [4] 87.4% | GFP response, % of DMSO [5] 88.9% | vesicle binding response [6] 241% | inhibition [7] 2.66% | superoxide response (% of plate) [8] 114% | aptamer binding inhibition [9] 0% | response [10] 4.51% | inhibition [11] 2.3% | response [12] 1.13% | binding (% of control) [13] 99.2% | efflux inhibition (fraction of control) [14] -0.04 | inhibition [15] 0% | differentiation response [16] 8.06%
58.4%: double positive events [6]

COc1ccc(C2C(C#N)=C(N)Oc3cc(C)[nH]c(=O)c32)c(OC)c1OC (stereo not given)
inactive: percent of DMSO control GFP [1] 88.2% | GFP response vs DMSO [2] 117% | percent response of DMSO control [3] 92.6% | GFP response vs DMSO [4] 78.1% | GFP response, % of DMSO [5] 97% | vesicle binding response [6] 168% | inhibition [7] 14.2% | superoxide response (% of plate) [8] 97.7% | aptamer binding inhibition [9] 4% | response [10] -4.98% | inhibition [11] -3.85% | response [12] -1.92% | binding (% of control) [13] 109% | efflux inhibition (fraction of control) [14] 0.16 | inhibition [15] 10% | differentiation response [16] 0%
63.8%: double positive events [6]

COC(=O)c1cc(OC)c(OC)cc1NC(=O)CN1C(=O)c2ccccc2C1=O
inactive: percent of DMSO control GFP [1] 97.1% | GFP response vs DMSO [2] 113% | percent response of DMSO control [3] 93.9% | GFP response vs DMSO [4] 118% | GFP response, % of DMSO [5] 99.4% | vesicle binding response [6] 150% | inhibition [7] -22.3% | superoxide response (% of plate) [8] 103% | aptamer binding inhibition [9] -2% | response [10] -5.28% | inhibition [11] -9.37% | response [12] -5.26% | binding (% of control) [13] 98.4% | efflux inhibition (fraction of control) [14] -0.03 | inhibition [15] 2% | differentiation response [16] -23.2%
54.6%: double positive events [6]

CN(C)CCOCCOc1ccc(Cl)cc1Br
inactive: percent of DMSO control GFP [1] 93.7% | GFP response vs DMSO [2] 119% | percent response of DMSO control [3] 101% | GFP response vs DMSO [4] 77% | GFP response, % of DMSO [5] 90.3% | vesicle binding response [6] 160% | inhibition [7] -2.27% | superoxide response (% of plate) [8] 97.8% | aptamer binding inhibition [9] -6% | response [10] -10% | inhibition [11] -6.43% | response [12] 1.08% | binding (% of control) [13] 105% | efflux inhibition (fraction of control) [14] 0.09 | inhibition [15] 4% | differentiation response [16] 13.1%
47.1%: double positive events [6]

O=C(CN1C(=O)/C(=C/c2cccc(Br)c2)SC1=S)Nc1cccnc1
58.9%: double positive events [6]
inactive: percent of DMSO control GFP [1] 101% | GFP response vs DMSO [2] 105% | percent response of DMSO control [3] 101% | GFP response vs DMSO [4] 109% | GFP response, % of DMSO [5] 109% | vesicle binding response [6] 59.7% | inhibition [7] -19.9% | superoxide response (% of plate) [8] 102% | aptamer binding inhibition [9] 0% | response [10] -8.62% | inhibition [11] -4.86% | response [12] 4.59% | binding (% of control) [13] 99% | efflux inhibition (fraction of control) [14] -0.41 | inhibition [15] -10% | differentiation response [16] 2.74%

COc1ccc2c(c1)[N+](C)(C)C(C)(C)C=C2C
inactive: percent of DMSO control GFP [1] 105% | GFP response vs DMSO [2] 96.2% | percent response of DMSO control [3] 111% | GFP response vs DMSO [4] 90.1% | GFP response, % of DMSO [5] 99.9% | vesicle binding response [6] 953% | inhibition [7] 15.1% | superoxide response (% of plate) [8] 103% | aptamer binding inhibition [9] 2% | response [10] -8.39% | inhibition [11] -11.1% | response [12] -1.92% | binding (% of control) [13] 95.6% | efflux inhibition (fraction of control) [14] -0.04 | inhibition [15] 5% | differentiation response [16] 12.9%
70.1%: double positive events [6]

COc1cc(C(=O)Nc2cccc(-c3nnc(-c4ccco4)o3)c2)ccc1OC(C)=O
inactive: percent of DMSO control GFP [1] 103% | GFP response vs DMSO [2] 103% | percent response of DMSO control [3] 104% | GFP response vs DMSO [4] 109% | GFP response, % of DMSO [5] 107% | inhibition [7] 12.5% | superoxide response (% of plate) [8] 109% | aptamer binding inhibition [9] 5% | response [10] 3.82% | response [12] 2.66% | binding (% of control) [13] 106% | efflux inhibition (fraction of control) [14] 0.17 | inhibition [15] -5% | differentiation response [16] -10.9%
active: vesicle binding response [6] 52.3% | inhibition [11] 64.4%
52.3%: double positive events [6]

COc1ccc(C2C3CCCCC3(O)CCN2C(=O)c2cccs2)cc1 (stereo not given)
inactive: percent of DMSO control GFP [1] 102% | GFP response vs DMSO [2] 105% | percent response of DMSO control [3] 97% | GFP response vs DMSO [4] 107% | GFP response, % of DMSO [5] 107% | vesicle binding response [6] 376% | inhibition [7] -0.27% | superoxide response (% of plate) [8] 102% | aptamer binding inhibition [9] 4% | response [10] -26.4% | inhibition [11] -1.09% | response [12] -1.21% | binding (% of control) [13] 99% | efflux inhibition (fraction of control) [14] 0.12 | inhibition [15] -4% | differentiation response [16] -1.05%
61.4%: double positive events [6]

Cc1ccc(C(=O)Nc2ccc(O)cc2C(=O)O)cc1C
active: response [10] 51.5%
inactive: percent of DMSO control GFP [1] 105% | GFP response vs DMSO [2] 99.6% | percent response of DMSO control [3] 102% | GFP response vs DMSO [4] 75.2% | GFP response, % of DMSO [5] 86.8% | vesicle binding response [6] 274% | inhibition [7] 9.13% | superoxide response (% of plate) [8] 103% | aptamer binding inhibition [9] 3% | inhibition [11] -1.05% | response [12] 1.04% | binding (% of control) [13] 106% | efflux inhibition (fraction of control) [14] 0.05 | inhibition [15] -4% | differentiation response [16] 5.6%
58.8%: double positive events [6]
